The whole screen tested about 31,000 sequences, of which about 1,400 (4.5%) were called active. The sample as a whole holds a higher share of actives than the screen did. Values without a mark were called inactive.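 The calls were made as follows: active = median seed-adjusted z-score above 1 or below -1; inactive = the rest.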

This assay is described as follows: Novel Modifiers of Survival Motor Neuron (SMN) Protein: Gene Identification via Genome-wide siRNA Screen. Particulars: HEK293T SMN2-luciferase reporter, siRNA knockdown, 72 h; actives lie on both sides. The text has this:
Spinal muscular atrophy (SMA) is the most common neuromuscular autosomal recessive disorder and one of the leading genetic causes of infant death. SMA results from mutations inducing loss of function or deletion in the survival of motor neuron-1 gene (SMN1), leading to deficiency of the survival motor neuron (SMN) protein. Although a second nearly identical gene, SMN2, is retained in humans, its expression primarily produces an aberrantly spliced isoform that is largely unstable and quickly degraded. We performed a genome-wide RNAi screen using a cell-based reporter assay to identify genes and pathways that modulate SMN protein stability. The screen identified over 200 genes that led to the greatest increase or decrease in luciferase expression.
Using HEK293T cells stably expressing a luciferase reporter that combines the promoter and splicing based cassettes in tandem with the major portion of the native SMN2 cDNA with luciferase, we performed a genome-wide RNAi screen to identify modulators of SMN protein levels. Luciferase is expressed when full-length SMN protein is generated with luminescence signal proportional to SMN protein levels. Our luciferase-based reporter assay was used to screen Ambion Silencer Select Human Druggable Genome siRNA library (10418 genes, 3 unique siRNAs per gene) using lipid-based reverse transfection.
Briefly, 1 pmol of each siRNA was spotted to a well of a 384-well plate (Corning, Corning, NY) and 20 microL of serum-free DMEM containing […] of Lipofectamine RNAiMax (Life Technologies, Carlsbad, CA) was then added to each well. Transfected cells were maintained at 37 degrees C in 5% CO2 for 72 hours, 20 microL of ONE-Glo Reagent (Promega) was added to wells for luciferase quantification. Raw luminescence reads were normalized to Ambion(R) Silencer(R) Negative Control #2 siRNA, then log10 transformed. A robust statistical measure of median absolute deviation (MAD) to standardize siRNA activities from each screen. Common Seed Analysis was used to help prioritize clean hits as opposed to those appearing to arise from seed based off-target effects. Candidate modulators were defined as the genes having a MAD score greater than 1.0 or less than -1.0.
A general note: Reporter assays use an easily measured gene product as a stand-in for the process of interest.
Turning to GCCUAAAUCCCAAAUCGAATT against CXCL11, the median seed-adjusted z-score is -0.135. With GUUUCGAGAUUGUUGCUAUTT against CCNL1, the median seed-adjusted z-score was -1.26 (active). Take GCUACUUACAGGUACCGUATT against PDCD11: the median seed-adjusted z-score is -0.335. Regarding CAGUAUACGUGGUGCACGATT against PFKL, the median seed-adjusted z-score is 0. Under CGCAAGGACAGAAAACCAATT against ASMT stands -0.322. Then GGUUCGUGAAGUUCGUAAATT against UTP3, with -1.08 (active); and GAAUCACUCUUUGACAACATT against SLC2A13, with -0.0451. Take CGUCAUCUUUGCGAAGAUUTT against EHD2: the median seed-adjusted z-score was 0.0989. Turning to CUAUGGUAGCGACACUGCATT against LILRB1, the median seed-adjusted z-score is 0.539. Then GCUUUGGAAGAAUACGUUATT against NR2F2, with 0.129; and UCAACCCUCUGAUAGAAGATT against EID2, with -1.04 (active).

For the sequence GCACGUCACUGUGGUUGUATT against THNSL2, the median seed-adjusted z-score is 0. Under GACCAAAAGUGGAACUCCATT against PTPN23 stands -0.0473. Turning to GGGUCUUCGUCAUGCUCUATT against GPR142, the median seed-adjusted z-score was -0.0636.

For GCCUCCUUCUUUGACCGGATT against NACC1, the median seed-adjusted z-score is 1.59 (active). Consider GGUCGAAGUGUACCCAGUATT against USP11, for which the median seed-adjusted z-score is -0.0327. Then GUCCUGUCUUGAUUAAAUUTT against CHST7, with 0; and CCAUGCCCUAUGUUAAGAATT against RRM2B, with -0.128; and GGAUUACAGGAGACCCAUATT against FUBP1, with -1.52 (active).

Consider CCAUCGUUCUGGGAAUUCUTT against CD6, for which the median seed-adjusted z-score is -0.33. Then GGAGUAGAUUUUAGCAUAATT against TNKS2, with 0.0545. Under CAUCUAGGAUUUUAAGGGATT against ASGR1 stands -0.128; under GGAACUAAACUUGAUCUUATT against RAC1, -0.0348; under GCUCAGCAUUGUCUGCAAATT against RNASE6, 0.832. Under GCCUGGUACUACUAGCUUUTT against TRPC5 stands -1.14 (active); under GAUUUUGUGCGAUCCAUAATT against CBARA1, -0.0426. Turning to GCACCAGGAUAUGUCUUAATT against YY1AP1, the median seed-adjusted z-score is 0.0453. In the case of AAACAAUCCGAAAAUAUGATT against KLK13, the median seed-adjusted z-score is 0.452.

Consider GCGUAAUUUGGACCUCUUUTT against ZDHHC21, for which the median seed-adjusted z-score is 0.216. In the case of CGUUUAACGUGGUGCUGUUTT against GPR32, the median seed-adjusted z-score was -1.2 (active). Under GGAAAGAGUUCAGUCGGAATT against ZNF671 stands -0.0551; under GCUAAGUACAAAUCAUUCATT against FCN1, 0.346. As for GCUGAUGCAUUGCUCAUUATT against CCT6A, the median seed-adjusted z-score is -0.286.

Regarding CCAUUAAUGAAUUAGUCUATT against TXN, the median seed-adjusted z-score is -0.195. For GAGUUCCUCUGGUCACUAUTT against TTC18, the median seed-adjusted z-score was -1.15 (active). With CAUCGAAUCCUUACCCGAATT against AASDHPPT, the median seed-adjusted z-score was 0.64. Then GGACCUAGUGUGAGCAUAATT against COL14A1, with 0.19; and GGCUGUAUGAGCACCGUUATT against TGIF1, with 0.303; and GGAGUGUGAUGAUUCGUGATT against DGKK, with 0. In the case of GCAGUUCCCUUAGAGCUAGTT against MAP4, the median seed-adjusted z-score is 1.67 (active).

Turning to CCCUUAGACUCUAAGCCCATT against HSD17B14, the median seed-adjusted z-score was 0.386. For CGUCGCGCCCUGUACAUAATT against GPR35, the median seed-adjusted z-score was -1.46 (active). Regarding GGACAAGGCUAACAUCCCATT against HMGA1, the median seed-adjusted z-score was 0.557. Then GCGUUGACAGUGAUGCGUATT against SLC4A3, with -0.7; and GCACUGCGACUGUACUCUATT against LRRC3B, with 0; and GGAAGGCAGAUGUAUCUUUTT against CMPK1, with -0.363. In the case of GGUUAGAAGAGGUGUCUAATT against NUMB, the median seed-adjusted z-score is -0.599. Under CGAACGACAGUUCCACAAATT against PDE6A stands 1.25 (active); under GGAUUAUUCAUUAUUACAUTT against NDUFB6, -0.357. Then GGACAGAGCAAAAACUUCUTT against DYRK4, with -0.824; and GGAAGAACCAGAGUGUGAATT against C1RL, with -0.148; and GCAUUAGUCUGACAGUACATT against MRGPRX3, with -0.175. Under CAUCAAAGAUUGCACUUCATT against TOMM34 stands -0.503; under GCUGCAACCUUGACUACUATT against RRM1, -5.51 (active); under AGAUGAGCCUAUACAGCGATT against TRIM9, -0.437.

As for GGAGUUUGCGUUUGAGGUATT against PLCD1, the median seed-adjusted z-score was -0.0473.

GCAACAGCUCAAAAACGAATT against UAP1: the median seed-adjusted z-score is 0.0411.

Consider CGGACCGGCAGAGAACAAATT against PLA2G10, for which the median seed-adjusted z-score was 1.07 (active). Under GGAGUUUCCAGAUCUCAAATT against LGR6 stands 0.237; under GUACUGGAGUGAUGAGUUUTT against PARP12, -0.287. Under GAGCUAUAAUCAGACCUGUTT against ART5 stands -0.354; under GGUGAUGACUGCUUGAUGATT against PSKH1, -2.03 (active); under GGGACCAAAAUCAAUGAAATT against PCBP3, -0.0373. Consider CAGAGGUACUCCACGCAGATT against BHLHA15, for which the median seed-adjusted z-score was -0.199. Then GUAUCUCAACAUCAAACUATT against LSM2, with -1.48 (active); and AGAAUACGAUGACCACCAATT against RING1, with 0.685; and ACAGAACUCGGGACCUUUUTT against H6PD, with 0.069. CCAUCGACAUUGAAACCUUTT against PITPNM2: the median seed-adjusted z-score is 0.275. Then GCUGGUACAUGACAUCCGATT against GGT7, with 0.135.

Source of the values: PubChem BioAssay AID1347426 (Functional Genomics Laboratory (NCATS/FGL), 2020).
